Test results taken from PubChem BioAssay (NCATS).
Several values for one entry are separate records, joined by “and”; a condition that tells them apart may be missing. Equal values may be shown once. Records with an inconclusive call do not appear. Entries that show only a call come without a potency. Activity calls are given as the source filed them. Calls come from the whole dose curve; as a rule, active = well fitted inhibition curve with a large enough effect; inconclusive = small, poorly fitted or top-dose-only effect; inactive = flat fitted curve, though single readings scatter.

How the values were obtained:
[1] = qHTS profiling for inhibitors of Plasmodium falciparum proliferation (AID 504749); note: nearly all actives have a fitted effect of over 60% in size; details: P. falciparum in erythrocytes, SYBR Green DNA, 72 h
How it was run: (§1)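 Readout was DNA-dye fluorescence from lysed cultures, ex 485/em 535 nm. Parasitized red cells had grown 72 h with compound; data scaled between 0.29 uM artemisinin and DMSO wells and corrected using vehicle-only plates.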

3D7 = test: as above; details: P. falciparum in erythrocytes, SYBR Green DNA, 72 h; series mostly up to 28.7 µM
How it was run: as §1

7G8 = test: as above; details: P. falciparum in erythrocytes, SYBR Green DNA, 72 h; series mostly up to 28.7 µM
How it was run: as §1

AA1029 = test: as above; details: P. falciparum in erythrocytes, SYBR Green DNA, 72 h; series mostly up to 28.7 µM
How it was run: as §1

AS120 = test: as above; details: P. falciparum in erythrocytes, SYBR Green DNA, 72 h; series mostly up to 28.7 µM
How it was run: as §1

ATS189 = test: as above; details: P. falciparum in erythrocytes, SYBR Green DNA, 72 h; series mostly up to 28.7 µM
How it was run: as §1

ATS95 = test: as above; details: P. falciparum in erythrocytes, SYBR Green DNA, 72 h; series mostly up to 28.7 µM
How it was run: as §1

C2A = test: as above; details: P. falciparum in erythrocytes, SYBR Green DNA, 72 h; series mostly up to 28.7 µM
How it was run: as §1

CP185 = test: as above; details: P. falciparum in erythrocytes, SYBR Green DNA, 72 h; series mostly up to 28.7 µM
How it was run: as §1

CP191 = test: as above; details: P. falciparum in erythrocytes, SYBR Green DNA, 72 h; series mostly up to 28.7 µM
How it was run: as §1

CP192 = test: as above; details: P. falciparum in erythrocytes, SYBR Green DNA, 72 h; series mostly up to 28.7 µM
How it was run: as §1

CP194 = test: as above; details: P. falciparum in erythrocytes, SYBR Green DNA, 72 h; series mostly up to 28.7 µM
How it was run: as §1

CP201 = test: as above; details: P. falciparum in erythrocytes, SYBR Green DNA, 72 h; series mostly up to 28.7 µM
How it was run: as §1

CP211 = test: as above; details: P. falciparum in erythrocytes, SYBR Green DNA, 72 h; series mostly up to 28.7 µM
How it was run: as §1

CP203 = test: as above; details: P. falciparum in erythrocytes, SYBR Green DNA, 72 h; series mostly up to 28.7 µM
How it was run: as §1

[2] = at 28.7 µM (top of the series), parasite line A
[3] = at 28.7 µM (top of the series), parasite line B
Potency is the fitted concentration of half-maximal effect.

Structure (SMILES) | activity, negative = inhibition [1, 2] | activity, negative = inhibition [1, 3] | Potency (3D7) | Potency (7G8) | Potency (AA1029) | Potency (AS120) | Potency (ATS189) | Potency (ATS95) | Potency (C2A) | Potency (CP185) | Potency (CP191) | Potency (CP192) | Potency (CP194) | Potency (CP201) | Potency (CP211) | Potency (CP203) | activity, negative = inhibition ([1]; at 12.8 µM (top of the series), parasite line A) | activity, negative = inhibition ([1]; at 12.8 µM (top of the series), parasite line B) | Potency ([1]; parasite line A) | Potency ([1]; parasite line B)
Nc1ccc(O)c(C(=O)O)c1 | -0.61% (inactive) | -10.7% (inactive) | inactive | inactive | inactive | inactive | inactive | inactive | inactive | inactive | inactive | inactive | inactive | inactive | inactive | – | – | – | – | –
C=C(Nc1ccc(OCC)cc1)Nc1ccc(OCC)cc1 | 1.26% (inactive) and 13.3% (inactive) | -29.4% (inactive) and 7.39% (inactive) | inactive | inactive | inactive | inactive | inactive | inactive | inactive | inactive | inactive | inactive | inactive | inactive | inactive | – | – | – | – | –
CN1CCN(c2cc3c(nn2)Oc2ccccc2N3C)CC1 | 11.3% (inactive) | 1.64% (inactive) | inactive | inactive | inactive | inactive | inactive | inactive | inactive | inactive | inactive | inactive | inactive | inactive | inactive | – | – | – | – | –
Cc1[nH]cnc1CN1CCc2c(c3ccccc3n2C)C1=O | 12% (inactive) | 7.41% (inactive) | inactive | inactive | inactive | inactive | inactive | inactive | inactive | inactive | inactive | inactive | inactive | inactive | inactive | inactive | – | – | – | –
C=CCN1C(=O)C(CC(C)C)NC1=S (stereo not given) | -18.4% (inactive) and 2.94% (inactive) | -2.47% (inactive) and 3.7% (inactive) | inactive | inactive | inactive | inactive | inactive | inactive | inactive | inactive | inactive | inactive | inactive | inactive | inactive | – | – | – | – | –
CCC1C(=O)OCC1Cc1cncn1C (stereo not given) | -3.99% (inactive) | -7.08% (inactive) | inactive | inactive | inactive | inactive | inactive | inactive | inactive | inactive | inactive | inactive | inactive | inactive | inactive | – | – | – | – | –
O=C(OCc1ccccc1)c1ccccc1 | -9.71% (inactive) | -8.05% (inactive) | inactive | inactive | inactive | inactive | inactive | inactive | inactive | inactive | inactive | inactive | inactive | inactive | inactive | – | – | – | – | –
COc1ccc(-c2cc(=S)ss2)cc1 | -10.3% (inactive) | -12.9% (inactive) | inactive | 12.6 µM (active) | inactive | inactive | inactive | inactive | inactive | inactive | inactive | inactive | inactive | inactive | inactive | – | – | – | – | –
Cc1c(Nc2ncccc2C(=O)O)cccc1C(F)(F)F | – | – | inactive | inactive | inactive | inactive | inactive | inactive | inactive | inactive | inactive | inactive | inactive | inactive | inactive | – | 7.85% (inactive) | -2.62% (inactive) | – | –
CC1(C)C[C@@H]1C(=O)N/C(=C\CCCCSC[C@H](N)C(=O)O)C(=O)O | 10.1% (inactive) | -12.7% (inactive) | inactive | inactive | inactive | inactive | inactive | inactive | inactive | inactive | inactive | inactive | inactive | inactive | inactive | – | – | – | – | –
O=C(/C=C/c1ccccc1)NCCO | 4.35% (inactive) | -2.74% (inactive) | inactive | inactive | inactive | inactive | inactive | inactive | inactive | inactive | inactive | inactive | inactive | inactive | inactive | inactive | – | – | – | –
CCCCCCOc1ccccc1C(N)=O | -23.7% (inactive) | 1.07% (inactive) | inactive | inactive | inactive | inactive | inactive | inactive | inactive | inactive | inactive | inactive | inactive | inactive | inactive | – | – | – | – | –
COc1cc2c3cc1Oc1cc(ccc1O)C[C@@H]1c4c(cc(OC)c(O)c4Oc4ccc(cc4)C[C@@H]3N(C)CC2)CC[N+]1(C)C | 5.03% (inactive) | 8.98% (inactive) | inactive | inactive | inactive | inactive | inactive | inactive | inactive | inactive | inactive | inactive | inactive | inactive | inactive | – | – | – | – | –
O=C(O)[C@H](O)[C@@H](O)[C@H](O)[C@H](O)CO | 1.4% (inactive) | 5.65% (inactive) | inactive | inactive | inactive | inactive | inactive | inactive | inactive | inactive | inactive | inactive | inactive | inactive | inactive | – | – | – | – | –
CC(C(=O)O)c1ccc2c(c1)[nH]c1ccc(Cl)cc12 (stereo not given) | 3.75% (inactive) | 2.58% (inactive) | inactive | inactive | inactive | inactive | inactive | inactive | inactive | inactive | inactive | inactive | inactive | inactive | inactive | – | – | – | – | –
C=CC(N)CCC(=O)O (stereo not given) | 0.626% (inactive) | 10.5% (inactive) | inactive | inactive | inactive | inactive | inactive | inactive | inactive | inactive | inactive | inactive | inactive | inactive | inactive | – | – | – | – | –
CCCCCC[C@@H](O)C/C=C\CCCCCCCC(=O)O | -10.4% (inactive) | -8.48% (inactive) | inactive | inactive | inactive | inactive | inactive | inactive | inactive | inactive | inactive | inactive | inactive | inactive | inactive | – | – | – | – | –
CN(C)c1ccc(C(=C2C=CC(=[N+](C)C)C=C2)c2ccccc2)cc1 | – | – | 2.24 µM (active) | 11.2 µM (active) | 8.91 µM (active) | 11.2 µM (active) | 7.94 µM (active) | – | 12.6 µM (active) | – | 7.94 µM (active) | inactive | – | – | – | 10.7 µM (active) | – | – | 11.2 µM (active) | 11.2 µM (active)
CCCCC[C@H](O)/C=C/[C@@H]1[C@@H](C/C=C\CCCC(=O)O)[C@@H](O)C[C@H]1O | 7.31% (inactive) | 11% (inactive) | inactive | – | inactive | inactive | inactive | inactive | inactive | inactive | inactive | inactive | inactive | inactive | inactive | inactive | – | – | – | –
O=c1[nH]c2ccccc2n1CCCN1CCN(C(c2ccccc2)c2ccccc2)CC1 | -13.9% (inactive) | – | – | 7.08 µM (active) | – | – | – | – | inactive | – | – | – | – | inactive | – | – | – | – | – | –
O=C(CCN1CCN(CCO)CC1)N1c2ccccc2Sc2ccc(C(F)(F)F)cc21 | – | – | – | 7.94 µM (active) | inactive | 14.1 µM (active) | 11.2 µM (active) | inactive | – | – | 4.47 µM (active) | inactive | – | inactive | – | – | – | – | 14.1 µM (active) | –
CN1[C@@H](CC(=O)c2ccccc2)CCC[C@H]1C[C@H](O)c1ccccc1 | -28.5% (inactive) | – | inactive | 8.91 µM (active) | 11.2 µM (active) | 12.6 µM (active) | – | – | inactive | – | – | – | – | inactive | inactive | – | – | – | – | 12.6 µM (active)
CCCC(=O)OC[C@@H](OC(=O)CCC)[C@@H](OC(=O)CCC)[C@H](Cn1c2nc(=O)[nH]c(=O)c-2nc2cc(C)c(C)cc21)OC(=O)CCC | -28.7% (inactive) | – | – | – | – | – | inactive | – | – | – | – | inactive | inactive | inactive | inactive | – | – | – | – | –
COC(=O)C1=C(C)NC(C)=C(C(=O)OCC(C)C)C1c1ccccc1[N+](=O)[O-] (stereo not given) | – | – | – | 3.16 µM (active) | – | 10 µM (active) | – | – | – | – | 12.6 µM (active) | – | – | – | – | – | – | – | 11.2 µM (active) | 10 µM (active)
Cc1cc(O)c2ccccc2c1O | 7.28% (inactive) | -10.1% (inactive) | 12.6 µM (active) | – | inactive | inactive | inactive | inactive | inactive | inactive | inactive | inactive | inactive | inactive | inactive | – | – | – | – | –
CCCCCCCCCCCC(=O)[O][Sn]([CH2]CCC)([CH2]CCC)[O]C(=O)CCCCCCCCCCC | -9.86% (inactive) | -5.91% (inactive) | inactive | inactive | inactive | inactive | inactive | inactive | inactive | inactive | inactive | inactive | inactive | inactive | inactive | – | – | – | – | –
CC(=O)[C@]1(O)Cc2c(O)c3c(c(O)c2[C@@H](O[C@H]2C[C@H](N)[C@H](O)[C@H](C)O2)C1)C(=O)c1c(O)cccc1C3=O | – | – | 3.16 µM (active) | 1.12 µM (active) | 7.08 µM (active) | 7.94 µM (active) | 10 µM (active) | 7.08 µM (active) | – | – | 6.31 µM (active) | 13.5 µM (active) | 13.5 µM (active) | – | 10.7 µM (active) | 9.53 µM (active) | – | – | 7.08 µM (active) | 12.6 µM (active)
CC(N)C(=O)OC(C)(C)Cc1ccc(Cl)cc1 (stereo not given) | 3.68% (inactive) | 0.818% (inactive) | inactive | 10 µM (active) | – | – | – | – | inactive | – | inactive | inactive | – | – | – | – | – | – | – | –
CCCOC(=O)c1ccc(O)cc1 | 4.05% (inactive) | 3.75% (inactive) | inactive | – | inactive | inactive | inactive | inactive | inactive | inactive | inactive | inactive | inactive | inactive | inactive | inactive | – | – | – | –
Nc1ccc(C(=O)O)c(O)c1 | 9.01% (inactive) | -22.6% (inactive) | inactive | inactive | inactive | inactive | inactive | inactive | inactive | inactive | inactive | inactive | inactive | inactive | inactive | – | – | – | – | –
